Test results taken from PubChem BioAssay AID1159580 (chemical genetic matrix, 2015).
In all, about 5,500 compounds went through this assay and about 2,000 (36%) were called active. Another 18% or so got no clear call; they are omitted. Rule as the data show it: active = normalized growth mostly below about 0.91 (no sharp cut-off); inconclusive = no clear call, values can overlap the other calls; inactive = mostly above about 0.92. Some of the results follow.

Assay: chemical genetic growth profiling, strain panel (AID 1159580);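 also: tested at 20 µM; growth read once vehicle control cultures reached saturation at 30 °C; 1 = growth at the plate median or of vehicle wells; lower values mean less growth of the strain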
Conditions: S. cerevisiae deletion strains, growth OD
[1] = locus YAR019C, strain CDC15, stronger effect = lower value
[2] = locus YBL105C, strain PKC1, stronger effect = lower value
[3] = locus YBR135W, strain CKS1, stronger effect = lower value
[4] = locus YBR136W, strain MEC1, stronger effect = lower value
[5] = locus YBR160W, strain CDC28, stronger effect = lower value
[6] = locus YDL017W, strain CDC7, stronger effect = lower value
[7] = locus YDL028C, strain MPS1, stronger effect = lower value
[8] = locus YDL101C, strain DUN1, stronger effect = lower value
[9] = locus YDL108W, strain KIN28, stronger effect = lower value
[10] = locus YDL132W, strain cdc53, stronger effect = lower value
[11] = locus YDL214C, strain PRR2, stronger effect = lower value
[12] = locus YDR052C, strain DBF4, stronger effect = lower value
[13] = locus YDR054C, strain cdc34, stronger effect = lower value
[14] = locus YDR226W, strain ADK1, stronger effect = lower value
[15] = locus YDR477W, strain SNF1, stronger effect = lower value
[16] = locus YER123W, strain YCK3, stronger effect = lower value
[17] = locus YER133W, strain GLC7, stronger effect = lower value
[18] = locus YFL009W, strain cdc4, stronger effect = lower value
[19] = locus YFL029C, strain CAK1, stronger effect = lower value
[20] = locus YFR003C, strain YPI1, stronger effect = lower value
[21] = locus YFR019W, strain FAB1, stronger effect = lower value
[22] = locus YFR028C, strain CDC14, stronger effect = lower value
[23] = locus YGR040W, strain KSS1, stronger effect = lower value
[24] = locus YGR052W, strain FMP48, stronger effect = lower value
[25] = locus YGR092W, strain DBF2, stronger effect = lower value
[26] = locus YHR030C, strain SLT2, stronger effect = lower value
[27] = locus YHR079C, strain IRE1, stronger effect = lower value
[28] = locus YHR082C, strain KSP1, stronger effect = lower value
[29] = locus YHR205W, strain SCH9, stronger effect = lower value
[30] = locus YIL147C, strain SLN1, stronger effect = lower value
[31] = locus YJL095W, strain BCK1, stronger effect = lower value
[32] = locus YJL128C, strain PBS2, stronger effect = lower value
[33] = locus YJL157C, strain FAR1, stronger effect = lower value
[34] = locus YJR016C, strain ILV3, stronger effect = lower value
[35] = locus YJR066W, strain TOR1 (second series), stronger effect = lower value
[36] = locus YJR066W, strain TOR1, stronger effect = lower value
[37] = locus YKL048C, strain ELM1, stronger effect = lower value
[38] = locus YKL067W, strain YNK1, stronger effect = lower value
[39] = locus YKL101W, strain HSL1, stronger effect = lower value
[40] = locus YKL193C, strain SDS22, stronger effect = lower value
[41] = locus YKL203C, strain TOR2, stronger effect = lower value
[42] = locus YLR113W, strain HOG1, stronger effect = lower value
[43] = locus YLR133W, strain CKI1, stronger effect = lower value
[44] = locus YLR403W, strain SFP1, stronger effect = lower value
[45] = locus YML070W, strain DAK1, stronger effect = lower value
[46] = locus YMR001C, strain CDC5, stronger effect = lower value
[47] = locus YMR205C, strain PFK2 (second series), stronger effect = lower value
[48] = locus YMR277W, strain FCP1, stronger effect = lower value
[49] = locus YNL006W, strain LST8, stronger effect = lower value
[50] = locus YNL020C, strain ARK1, stronger effect = lower value
[51] = locus YNL161W, strain CBK1, stronger effect = lower value
[52] = locus YNL183C, strain NPR1, stronger effect = lower value
[53] = locus YNL207W, strain RIO2, stronger effect = lower value
[54] = locus YNL222W, strain SSU72, stronger effect = lower value
[55] = locus YNL307C, strain MCK1 (second series), stronger effect = lower value
[56] = locus YOL078W, strain AVO1, stronger effect = lower value
[57] = locus YOL136C, strain PFK27, stronger effect = lower value
[58] = locus YOR061W, strain CKA2, stronger effect = lower value
[59] = locus YOR119C, strain RIO1, stronger effect = lower value
[60] = locus YOR231W, strain MKK1, stronger effect = lower value
[61] = locus YOR329C, strain SCD5, stronger effect = lower value
[62] = locus YPL031C, strain PHO85, stronger effect = lower value
[63] = locus YPL153C, strain RAD53, stronger effect = lower value
[64] = locus YPL204W, strain HRR25, stronger effect = lower value
[65] = locus YPL209C, strain IPL1, stronger effect = lower value
[66] = locus YPL256C, strain CLN2, stronger effect = lower value
[67] = locus YPR025C, strain CCL1, stronger effect = lower value
[68] = locus YPR106W, strain ISR1, stronger effect = lower value
[69] = locus YPR111W, strain DBF20, stronger effect = lower value
[70] = strain NNK1, stronger effect = lower value
[71] = strain TSCII, stronger effect = lower value

Measured: normalized growth

COc1ccc(C(CC(=O)c2ccccc2)Sc2ccccc2N)cc1OC (configuration not stated)
inactive: [1] 0.977 | [2] 0.971 | [3] 0.98 | [4] 0.972 | [5] 0.98 | [6] 0.972 | [7] 0.979 | [8] 0.976 | [9] 0.974 | [10] 0.987 | [11] 0.948 | [12] 0.974 | [13] 0.971 | [14] 0.979 | [15] 0.958 | [16] 0.935 | [17] 0.954 | [18] 0.981 | [19] 0.966 | [20] 0.972 | [21] 0.963 | [22] 0.967 | [23] 0.946 | [24] 1.02 | [25] 0.959 | [26] 0.921 | [27] 0.95 | [28] 0.985 | [29] 0.935 | [30] 0.965 | [31] 0.947 | [32] 0.944 | [33] 0.965 | [34] 0.985 | [35] 1 | [36] 0.955 | [37] 0.977 | [38] 0.946 | [39] 0.927 | [40] 0.979 | [41] 0.99 | [42] 0.898 | [43] 0.952 | [44] 0.934 | [45] 0.941 | [46] 0.965 | [47] 0.958 | [48] 0.983 | [49] 0.984 | [50] 0.961 | [51] 0.978 | [52] 0.966 | [53] 0.975 | [54] 0.979 | [55] 0.974 | [56] 0.98 | [57] 0.955 | [58] 0.934 | [59] 0.962 | [60] 0.937 | [61] 0.971 | [62] 0.957 | [63] 0.978 | [64] 0.993 | [65] 0.984 | [66] 0.899 | [67] 0.976 | [68] 0.967 | [69] 0.979 | [70] 0.968 | [71] 0.973

Cc1cc(C)cc(Sc2ccc3nnc(-c4ccccc4)n3n2)c1
inactive: [1] 0.983 | [2] 0.988 | [3] 0.984 | [4] 0.977 | [5] 0.988 | [6] 0.986 | [7] 1 | [8] 0.973 | [9] 0.993 | [10] 0.977 | [11] 0.998 | [12] 0.986 | [13] 0.975 | [14] 0.982 | [15] 0.99 | [16] 0.972 | [17] 0.978 | [18] 0.979 | [19] 0.984 | [20] 0.991 | [21] 0.962 | [22] 0.987 | [23] 0.991 | [24] 1.09 | [25] 0.977 | [26] 1.08 | [27] 1.07 | [28] 1.07 | [29] 0.988 | [30] 1 | [31] 1.06 | [32] 0.933 | [33] 0.982 | [34] 0.979 | [35] 0.942 | [36] 1.11 | [37] 0.979 | [38] 0.999 | [39] 0.986 | [40] 0.983 | [41] 1.06 | [42] 0.978 | [43] 0.998 | [44] 1 | [45] 0.983 | [46] 0.981 | [47] 0.997 | [48] 0.986 | [49] 0.998 | [50] 1 | [51] 0.986 | [52] 1.1 | [53] 0.989 | [54] 0.983 | [55] 0.995 | [56] 0.992 | [57] 0.995 | [58] 0.986 | [59] 0.993 | [60] 1.05 | [61] 0.985 | [62] 0.978 | [63] 0.944 | [64] 0.965 | [65] 0.985 | [66] 1.04 | [67] 0.984 | [68] 0.977 | [69] 0.982 | [70] 0.98 | [71] 0.982
